Structures are written as SMILES. This is part of a sample that, as a whole, favours compounds with a hit. Of some 79,000 tested, about 15% had one in any assay. A number with no mark means an inactive call. Calls of active or inactive are those of the source. Rule as the data show it: active = growth inhibition above about 70%; inactive = the rest.

This assay in a line: NCI Yeast Anticancer Drug Screen. Data for the wt1 strain (AID 149).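 Also: 0% = growth of vehicle-treated wt1 cultures.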 The following applies: S. cerevisiae wt1 strain (SPY 50644) growth inhibition, stronger effect = higher value. As to the method: Growth inhibition of yeast strains with defined genetic alterations is measured as a screen for potential anti-cancer activity. Selected strains with alterations in DNA damage repair or cell cycle control were exposed to compounds and growth inhibition was measured relative to vehicle treated controls. The strain used in this assay is wt1

With `CNC(=O)ON(C(C)=O)C(=O)NC`, the growth inhibition (at 1.2 µM) is -60%; the growth inhibition (at 3.7 µM) was -52%; the growth inhibition (at 11.0 µM) was -58%; the growth inhibition (at 33.0 µM) is -65%; the growth inhibition (at 100.0 µM) was -60%.

In the case of `CC1=C(CO)C2=C(C)C3(CC3)[C@@](C)(O)C(=O)C2=C1`, the growth inhibition is 0% (at 1.2 µM); -1% (at 3.7 µM); -1% (at 11.0 µM); 0% (at 33.0 µM); -13% (at 100.0 µM).

`CC[C@](O)(C(=O)O)c1cc2n(c(=O)c1CO)Cc1cc3ccccc3nc1-2`: the growth inhibition runs as follows: (at 1.2 µM) 0%; (at 3.7 µM) 10%; (at 11.0 µM) 67%; (at 33.0 µM) 92% (active); (at 100.0 µM) 94% (active).

Regarding `O=[N+]([O-])c1ccc(C=Cc2ccccc2)cc1.[C-]#[O+].[C-]#[O+].[C-]#[O+].[Cr]`, the growth inhibition is, setting by setting: (at 1.2 µM) -2%; (at 3.7 µM) -1%; (at 11.0 µM) 1%; (at 33.0 µM) 65%; (at 100.0 µM) 79% (active).

Turning to `O=S(=O)(O)/C(=C\c1ccccc1)c1ccccc1` (tested in a mixture with another compound), the growth inhibition (at 1.2 µM) was 1%; the growth inhibition (at 3.7 µM) was 0%; the growth inhibition (at 11.0 µM) is 1%; the growth inhibition (at 33.0 µM) was 0%; the growth inhibition (at 100.0 µM) is -1%.

As for `COC(=O)C1=C(C(=O)OC)C2OC1c1cc3ccccc3cc12`, the growth inhibition is 7% (at 1.2 µM); 14% (at 3.7 µM); 37% (at 11.0 µM); 97% (active) (at 33.0 µM); 99% (active) (at 100.0 µM).

In the case of `CC(Cc1ccccc1)N(C)Cc1nc(C2CCC([N+](=O)[O-])O2)no1` (stereo not given), the growth inhibition is, setting by setting: (at 1.2 µM) -1%; (at 3.7 µM) 0%; (at 11.0 µM) 2%; (at 33.0 µM) 3%; (at 100.0 µM) 8%.

Consider `O=P(CCCCP(=O)(c1ccccc1)c1ccccc1)(c1ccccc1)c1ccccc1.[Cl][Sn]([Cl])([c]1ccccc1)[c]1ccccc1`, for which the growth inhibition reads like this: (at 1.2 µM) -6%; (at 3.7 µM) 3%; (at 11.0 µM) 26%; (at 33.0 µM) 93% (active); (at 100.0 µM) 96% (active).

The record behind these values is PubChem BioAssay (NCI).
